Bioassay records (PubChem)
D2 ag-1: Beta-Arrestin HTS for Positive Allosteric Modulators of the Human D2 Dopamine Receptor: Agonists; DiscoveRx PathHunter D2 beta-arrestin, luminescence, 90 min; 100% = 57 uM dopamine signal; activation, % (test concentration not listed); 360,000 tested, 0.084% active; AID 624465, 2012; in the data active = activation above about 40%; inconclusive = between about 15% and that limit
Target sequence (P14416 whole entry, looked up): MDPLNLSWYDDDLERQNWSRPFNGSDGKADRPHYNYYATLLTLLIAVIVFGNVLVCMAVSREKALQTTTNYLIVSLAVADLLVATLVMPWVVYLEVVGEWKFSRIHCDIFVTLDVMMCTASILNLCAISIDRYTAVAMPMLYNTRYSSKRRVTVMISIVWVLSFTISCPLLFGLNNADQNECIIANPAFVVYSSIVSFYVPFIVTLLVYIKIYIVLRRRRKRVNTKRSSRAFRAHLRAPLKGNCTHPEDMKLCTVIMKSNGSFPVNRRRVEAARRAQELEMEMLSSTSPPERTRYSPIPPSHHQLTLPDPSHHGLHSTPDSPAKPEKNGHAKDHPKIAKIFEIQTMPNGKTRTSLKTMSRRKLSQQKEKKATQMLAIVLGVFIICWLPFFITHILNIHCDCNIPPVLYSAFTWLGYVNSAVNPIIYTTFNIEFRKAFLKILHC
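DiscoveRx PathHunter D2 beta-arrestin cells (2,100/well) attached overnight, then compound-stimulated 90 min at 37 C in HBSS/10 mM HEPES/0.1% Tween-20 buffer; beta-galactosidase complementation read by luminescence after 1 h at ambient temperature. Dopamine 57 uM final (EC100) as control.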
D2 PAM-1: Beta-Arrestin HTS for Positive Allosteric Modulators of the Human D2 Dopamine Receptor: Potentiators. AID 624464, 2012. D(2) dopamine receptor (Homo sapiens), P14416. 360,000 tested, 0.23% active. DiscoveRx D2 beta-arrestin cells, luminescence, 90 min; 100% = 57 uM dopamine signal. potentiation, % (no concentration beside the values); in the data active = potentiation above about 50%; inconclusive = mostly about 30% to 49%
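PathHunter D2 cells, attached overnight at 37 deg C, received compound in DMSO plus dopamine at EC20 (50 nM final) for 90 min at 37 deg C. Beta-arrestin recruitment was read as luminescence after 1 h with detection reagent at ambient temperature.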
D2 ag-2: HTS Assay for Allosteric Agonists of the Human D2 Dopamine Receptor: Primary Screen for Agonists. 340,000 tested, 0.53% active. AID 485358, 2010. D(2) dopamine receptor (Homo sapiens), P14416. activation, % at 2 µM. HEK293 T-REx D2 cells, calcium flux agonist mode;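 active = activation over 3 SD above normal in the single-dose calcium agonist read, cut at about 30% in these data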; also: 0% is about no effect
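Tetracycline-induced HEK293 Trex cells with D2 receptor force-coupled to calcium signaling, plated overnight at 30 C and loaded with no-wash calcium dye. Calcium flux read kinetically for 180 s after compound addition; responses flag agonists.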
D2 antagonist: HTS Assay for Allosteric Antagonists of the Human D2 Dopamine Receptor: Primary Screen for Antagonists. D(2) dopamine receptor (Homo sapiens), P14416. HEK293 TREx D2 cells, calcium flux, dopamine EC80. inhibition, % at 10 µM. 340,000 tested, 2% active. AID 485344, 2010; in the data active = inhibition above about 30%; inactive = below that, where a call was filed; also: 0% is about no effect
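Inhibition of EC80 dopamine-driven calcium flux, recorded kinetically, defines activity here; cells are a tetracycline-induced HEK293 T-REx line expressing force-coupled D2.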
D2 PAM-2: HTS Assay for Positive Allosteric Modulators of the Human D2 Dopamine Receptor: Primary Screen for Potentiators. AID 485347, 2010. HEK293 T-REx D2, calcium flux, EC20 dopamine potentiation. potentiation, % at 10 µM. 340,000 tested, 0.34% active;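 active = potentiation over 3 SD above the plate norm, cut at about 30% in these data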; also: 0% is about no effect
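Tetracycline-induced HEK293 T-REx cells force-coupled to calcium signalling expressed D2; compounds were pin-added after a 10 s baseline, read kinetically 180 s, then an EC20 dopamine challenge followed with a further 180 s calcium read.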
D3 ag: qHTS of D3 Dopamine Receptor Agonist: D3 Dopamine Receptor B-arrestin Agonist Confirmatory Assay; Potency, µM (titrated, usually from 76.9 µM), without a hit: top-dose activation, actives largely listed as activators; shares compounds with D2 ag-2; 2,300 tested, 4% active; AID 720506, 2013; DiscoveRx D3 beta-arrestin cells, luminescence, 90 min;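 also: potency is read from the fitted curve at half-maximal effect; 100% = dopamine control response; nearly all actives have a fitted effect of over 70% in size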
D2 ag-3: qHTS of D3 Dopamine Receptor Agonist: D2 Dopamine Receptor B-arrestin Agonist Counterscreen; Potency, µM (series often up to 76.9 µM), without a hit: at the highest dose activation, actives largely listed as activators; AID 720507, 2013; shares compounds with D2 ag-2; DiscoveRx PathHunter D2 beta-arrestin, luminescence, 90 min; response scale: percent relative to full dopamine signal; 2,300 tested, 5.9% active; also: potency is read from the fitted curve at half-maximal effect; % of control where 0% means no effect; nearly all actives have a fitted effect of over 70% in size
An asterisk follows results filed as active; ? = inconclusive; . = no result shown; ! = a repeat was not active. Shown are actives, neighbours in structure and some others; about 2.4% of the full set was active somewhere. Unless noted, calls follow the shape of the dose curve; as a rule, active = well fitted activation curve with a large enough effect; inconclusive = small, poorly fitted or top-dose-only effect; inactive = flat fitted curve, though single readings scatter.

SMILES	D2 ag-1	D2 PAM-1	D2 ag-2	D2 antagonist	D2 PAM-2	D3 ag	D2 ag-3
O=C(/C=C/c1ccc(F)cc1)NC(=S)N1CCN(c2ccccn2)CC1	5	-7	35*	-15	-21	5%	11%
Fc1ccc(-c2cn3cc(Cc4ccccc4)sc3n2)cc1	.	.	3	.	14	.	.
COc1ccc(CCNC(=O)CNCC(c2ccccc2)N(C)C)cc1OC (stereo not given)	7	-7	33*	-2	-14	8%	11%
Fc1ccc(NC(=S)NC2CCN(Cc3ccccc3)CC2)cc1	-2	25	.	.	.	.	.
CCCCn1cc(S(=O)(=O)c2ccc(Cl)cc2)c(=O)c2cc(F)c(N3CCCC(C)C3)cc21 (stereo not given)	.	.	0	.	0	.	.
O=C(CN1CCN(Cc2ccc(Cl)cc2)C1=O)NCCCN1CCN(c2ccc(F)cc2)CC1	3	-14	-1	-14	-24	.	.
Cc1cc(/C(N)=N/OC(=O)c2ccc(Cl)cc2)no1	2	-4	-1	-7	-7	.	.
CC1CCN(S(=O)(=O)c2ccc3c(c2)CCN3C(=O)Nc2ccccc2Br)CC1	.	.	1	.	2	.	.
COc1ccc(-n2ncc3c2CC(C)(C)CC3NC(=O)c2oc(C)cc2C)cc1 (stereo not given)	-6	1	0	-11	36*	.	.
COc1ccc(C(CNC(=O)C(C)(C)Oc2ccc(Cl)cc2)N2CCOCC2)cc1 (stereo not given)	-7	-36	.	.	.	.	.
COc1ccc(OC)c(CCNC(=O)c2nn(C)c3c2CSc2ccccc2-3)c1	.	.	1	.	3	.	.
Cc1ccc(NC(=O)Cn2c(-c3ccc4c(c3)OCO4)cn(-c3ccccc3)c2=O)cc1	.	.	0	.	12	.	.
COc1cccc(OCC(O)CN2CCN(c3ccccn3)CC2)c1 (stereo not given)	?	21	73*	91*	-27	?	3.5µM*
CC(=O)Nc1ccc(N/C(N)=N/c2nc(C)cc(C)n2)cc1	-7	-9	2	15	-4	.	.
CCOc1ccc(N/C(N)=N/c2nc(C)cc(C)n2)cc1	2	30	.	.	.	2%	?
COc1ccccc1CNC(=O)Cc1ccc(C)cc1	2	-6	0	-19	-2	.	.
COc1cccc(CCNC(=O)Cn2c(-c3cccs3)cc3ccccc32)c1	.	.	.	.	5	.	.
CC(NC(=O)c1ccc2c(c1)OCO2)C(c1cccs1)N1CCN(c2ccccc2)CC1 (stereo not given)	-2	-1	43*	-8	-24	0%	3%
O=C(c1ccco1)N1CCN(Cc2ccc(F)cc2Cl)CC1	?	23	79*	58*	-26	29%	?
O=[N+]([O-])c1ccc(O)c(-c2cc(C(F)(F)F)nc(-c3ccccc3)n2)c1	0	7	14	21	-5	?	2%
Cc1cc(NC(=O)c2ccco2)ccc1-n1cnnn1	-1	5	.	.	.	0%	-1%
O=C(CCc1nnc2n(Cc3ccc(F)cc3)c(=O)c3ccccc3n12)N1CCN(c2ccccn2)CC1	-5	-6	53*	12	-27	-13%	-8%
O=c1[nH]c(CN2CCN(c3ccccc3)CC2)nc2scc(-c3ccccc3)c12	-5	-10	8	32*	4	?	24%
Cc1ccccc1OCCC(=O)OCC(=O)NNC(=O)c1cccs1	6	-4	.	.	.	-5%	4%
